Molecules are shown by their SMILES. For some assays here: Potency and affinity values are given separately.

The results in this text go back to ChEMBL document CHEMBL3988442, “University of Dundee, Small-Polar-MMV Screening Library” (2021).

Holding throughout (set-up): scale not given: direction of the effect not stated beside the values
Assay [1] addresses Protein translocase subunit SecA (Escherichia coli (strain K12)) (UniProt P10408). The experiment in a line: Assay to Identify E. coli SecA ATPase Inhibitors. The assay is classed as functional. Conditions: 30 µM.
In assay [2] the target is T1, Ubiquitin-activating enzyme e1, putative (Leishmania donovani (strain BPK282A1)) (UniProt E9BSI1).
T1 sequence (whole entry): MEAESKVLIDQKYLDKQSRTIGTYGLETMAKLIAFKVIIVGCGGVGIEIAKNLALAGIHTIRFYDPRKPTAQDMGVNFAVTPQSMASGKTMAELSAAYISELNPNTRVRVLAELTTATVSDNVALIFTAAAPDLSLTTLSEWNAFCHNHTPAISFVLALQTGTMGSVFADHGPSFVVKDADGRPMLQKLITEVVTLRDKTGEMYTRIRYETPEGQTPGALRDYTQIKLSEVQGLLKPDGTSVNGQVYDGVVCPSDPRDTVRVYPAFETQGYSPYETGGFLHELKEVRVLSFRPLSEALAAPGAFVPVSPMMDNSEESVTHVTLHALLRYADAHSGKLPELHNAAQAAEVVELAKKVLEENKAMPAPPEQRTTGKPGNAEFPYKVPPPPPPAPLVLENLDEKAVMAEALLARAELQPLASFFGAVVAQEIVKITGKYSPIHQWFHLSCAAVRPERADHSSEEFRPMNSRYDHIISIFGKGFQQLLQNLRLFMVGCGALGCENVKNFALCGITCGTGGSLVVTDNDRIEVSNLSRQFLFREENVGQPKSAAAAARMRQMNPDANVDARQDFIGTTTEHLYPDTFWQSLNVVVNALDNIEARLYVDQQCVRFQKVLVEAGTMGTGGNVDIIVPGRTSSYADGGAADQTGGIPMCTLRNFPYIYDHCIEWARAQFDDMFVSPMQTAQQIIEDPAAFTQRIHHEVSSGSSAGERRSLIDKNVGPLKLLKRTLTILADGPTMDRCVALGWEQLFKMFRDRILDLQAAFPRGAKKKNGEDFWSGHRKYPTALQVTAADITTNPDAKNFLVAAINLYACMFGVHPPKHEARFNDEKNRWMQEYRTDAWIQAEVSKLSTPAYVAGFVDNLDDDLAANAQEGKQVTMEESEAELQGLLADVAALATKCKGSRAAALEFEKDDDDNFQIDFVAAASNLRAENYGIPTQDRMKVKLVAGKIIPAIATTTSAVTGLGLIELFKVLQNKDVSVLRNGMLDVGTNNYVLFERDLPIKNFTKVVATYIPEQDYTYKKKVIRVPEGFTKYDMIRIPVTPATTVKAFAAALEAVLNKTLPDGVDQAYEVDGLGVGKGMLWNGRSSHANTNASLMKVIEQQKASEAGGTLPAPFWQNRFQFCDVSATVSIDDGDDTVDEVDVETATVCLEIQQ
The experiment in a line: Leishmania donovani Ubiquitin Activating Enzyme (LdE1). It is filed as functional. Conditions: 30 µM.

For assay [3], the target named is AMP-activated protein kinase, AMPK (Homo sapiens) (UniProt P54646+O43741+P54619+Q9UGJ0+Q9Y478+Q13131+Q9UGI9). Briefly: AMP-dependent Kinase enzyme assay. An in vitro enzyme assay that detects ADP turnover that is directly proportional to AMPK activity. This uses naive AMPK that is activated during the assay with MK-8722. The assay is classed as functional. The settings on record: 30 µM.

Assay [4] concerns the target Sialic acid-binding Ig-like lectin 9 (Homo sapiens) (UniProt Q9Y336). The experiment in a line: Hs-Siglec9 ALPHAscreen SOP 20170721. Conditions: 10 µM.
The subject of a further assay is Trypanosoma cruzi. Briefly: Trypanosoma cruzi phosphomannomutase and mannose-1-phosphate guanylyltransferase assay. Conditions: 10 µM. The assay is classed as functional.
The target in assay [5] is T2, Arginase-2, mitochondrial (Homo sapiens) (UniProt P78540).
T2 sequence (whole entry): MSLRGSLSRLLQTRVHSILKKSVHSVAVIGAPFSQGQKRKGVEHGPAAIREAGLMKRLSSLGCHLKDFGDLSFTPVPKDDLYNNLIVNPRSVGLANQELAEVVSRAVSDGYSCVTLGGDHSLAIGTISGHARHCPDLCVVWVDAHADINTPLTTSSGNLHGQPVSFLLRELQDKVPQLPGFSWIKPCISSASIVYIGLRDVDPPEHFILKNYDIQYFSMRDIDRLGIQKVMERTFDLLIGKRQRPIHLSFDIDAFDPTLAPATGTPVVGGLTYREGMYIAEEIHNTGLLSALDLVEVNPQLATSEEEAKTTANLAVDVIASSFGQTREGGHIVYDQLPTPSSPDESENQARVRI
Briefly: in vitro enzyme assay to detect the production of urea directly proportional to the activity of Arginase II. Further: in the data most compounds retested in dose-response had high values. It is filed as functional. Conditions: 33.3 µM.

Assay [6] concerns the target T3, Proteasome subunit beta (Trypanosoma cruzi) (UniProt O96673).
T3 sequence (whole entry): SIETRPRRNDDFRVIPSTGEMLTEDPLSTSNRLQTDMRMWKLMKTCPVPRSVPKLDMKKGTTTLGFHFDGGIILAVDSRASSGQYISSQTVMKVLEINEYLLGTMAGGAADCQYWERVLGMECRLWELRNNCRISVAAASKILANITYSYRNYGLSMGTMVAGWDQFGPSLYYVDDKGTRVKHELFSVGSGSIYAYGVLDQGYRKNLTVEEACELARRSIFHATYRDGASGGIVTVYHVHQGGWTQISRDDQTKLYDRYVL
The experiment in a line: Trypanosoma cruzi proteasome chymotrypsin-like activity (TcProtChymo) assay. Further: in the data most compounds retested in dose-response had high values. Conditions: 9.37 µM. The assay is classed as functional.

The next assay is filed under the species Homo sapiens. Briefly: To identify inhibition of the IFN signalling (Jak-Stat) pathway via expression of an eGFP reporter gene under the control of an IFN-stimulated response element (ISRE) containing MxA promoter. It is filed as functional. Conditions: 30 µM. A general note: Reporter assays use an easily measured gene product as a stand-in for the process of interest.

For assay [7], the target named is T4, Tyrosyl-tRNA synthetase, putative (Trypanosoma cruzi (strain CL Brener)) (UniProt Q4DSP6).
T4 sequence (whole entry): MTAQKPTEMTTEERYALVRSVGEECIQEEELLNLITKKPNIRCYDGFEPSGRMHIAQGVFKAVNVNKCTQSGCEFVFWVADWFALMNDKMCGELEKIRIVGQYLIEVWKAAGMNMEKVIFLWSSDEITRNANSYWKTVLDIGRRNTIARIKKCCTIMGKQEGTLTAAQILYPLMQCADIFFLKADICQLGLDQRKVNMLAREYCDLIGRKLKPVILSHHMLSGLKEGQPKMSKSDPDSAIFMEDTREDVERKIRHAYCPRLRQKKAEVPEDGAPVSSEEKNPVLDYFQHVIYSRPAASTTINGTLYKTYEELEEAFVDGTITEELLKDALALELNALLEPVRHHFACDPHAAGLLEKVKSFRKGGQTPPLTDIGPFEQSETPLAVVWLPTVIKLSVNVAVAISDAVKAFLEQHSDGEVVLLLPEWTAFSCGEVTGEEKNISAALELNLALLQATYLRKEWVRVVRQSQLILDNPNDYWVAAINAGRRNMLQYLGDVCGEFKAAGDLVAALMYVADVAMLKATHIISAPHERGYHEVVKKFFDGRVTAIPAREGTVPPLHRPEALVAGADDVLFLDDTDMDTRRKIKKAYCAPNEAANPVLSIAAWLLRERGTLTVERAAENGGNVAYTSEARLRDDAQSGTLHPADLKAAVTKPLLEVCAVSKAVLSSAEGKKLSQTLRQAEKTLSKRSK
Briefly: Trypanosoma cruzi tyrosyl tRNA synthetase (TcYRS) _High Tyrosine SOP. Further: in the data most compounds retested in dose-response had high values. Conditions: 30 µM. The assay is classed as functional.

Assay [8] deals with T4, Tyrosyl-tRNA synthetase, putative (Trypanosoma cruzi (strain CL Brener)). The experiment in a line: Trypanosoma cruzi tyrosyl tRNA synthetase (TcYRS) SOP. The settings on record: 30 µM. It is filed as functional.
Assay [9] addresses Chromo domain-containing protein 1 (Saccharomyces cerevisiae (strain ATCC 204508 / S288c) (Baker's yeast)) (UniProt P32657). The experiment in a line: ScCHD-1 Enzyme Inhibition Assay. Further: in the data most compounds retested in dose-response had high values. The assay is classed as functional. The settings on record: 30 µM.

Chain of Sialic acid-binding Ig-like lectin 9 (Homo sapiens) (Q9Y336 whole entry): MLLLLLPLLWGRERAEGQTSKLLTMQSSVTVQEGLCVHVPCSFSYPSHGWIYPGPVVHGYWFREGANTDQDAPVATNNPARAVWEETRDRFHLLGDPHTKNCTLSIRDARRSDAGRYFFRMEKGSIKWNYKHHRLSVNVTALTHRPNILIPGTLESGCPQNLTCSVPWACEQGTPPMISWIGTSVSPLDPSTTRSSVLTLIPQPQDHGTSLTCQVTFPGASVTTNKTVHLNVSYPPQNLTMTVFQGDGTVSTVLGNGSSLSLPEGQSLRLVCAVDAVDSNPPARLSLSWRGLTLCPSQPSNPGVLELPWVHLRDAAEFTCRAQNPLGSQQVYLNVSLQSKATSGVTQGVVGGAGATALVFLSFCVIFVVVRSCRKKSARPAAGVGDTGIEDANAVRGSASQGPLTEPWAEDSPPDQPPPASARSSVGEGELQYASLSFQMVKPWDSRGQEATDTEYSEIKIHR
Chain of Chromo domain-containing protein 1 (Saccharomyces cerevisiae (strain ATCC 204508 / S288c) (Baker's yeast)) (P32657 whole entry, the tested form may be a part): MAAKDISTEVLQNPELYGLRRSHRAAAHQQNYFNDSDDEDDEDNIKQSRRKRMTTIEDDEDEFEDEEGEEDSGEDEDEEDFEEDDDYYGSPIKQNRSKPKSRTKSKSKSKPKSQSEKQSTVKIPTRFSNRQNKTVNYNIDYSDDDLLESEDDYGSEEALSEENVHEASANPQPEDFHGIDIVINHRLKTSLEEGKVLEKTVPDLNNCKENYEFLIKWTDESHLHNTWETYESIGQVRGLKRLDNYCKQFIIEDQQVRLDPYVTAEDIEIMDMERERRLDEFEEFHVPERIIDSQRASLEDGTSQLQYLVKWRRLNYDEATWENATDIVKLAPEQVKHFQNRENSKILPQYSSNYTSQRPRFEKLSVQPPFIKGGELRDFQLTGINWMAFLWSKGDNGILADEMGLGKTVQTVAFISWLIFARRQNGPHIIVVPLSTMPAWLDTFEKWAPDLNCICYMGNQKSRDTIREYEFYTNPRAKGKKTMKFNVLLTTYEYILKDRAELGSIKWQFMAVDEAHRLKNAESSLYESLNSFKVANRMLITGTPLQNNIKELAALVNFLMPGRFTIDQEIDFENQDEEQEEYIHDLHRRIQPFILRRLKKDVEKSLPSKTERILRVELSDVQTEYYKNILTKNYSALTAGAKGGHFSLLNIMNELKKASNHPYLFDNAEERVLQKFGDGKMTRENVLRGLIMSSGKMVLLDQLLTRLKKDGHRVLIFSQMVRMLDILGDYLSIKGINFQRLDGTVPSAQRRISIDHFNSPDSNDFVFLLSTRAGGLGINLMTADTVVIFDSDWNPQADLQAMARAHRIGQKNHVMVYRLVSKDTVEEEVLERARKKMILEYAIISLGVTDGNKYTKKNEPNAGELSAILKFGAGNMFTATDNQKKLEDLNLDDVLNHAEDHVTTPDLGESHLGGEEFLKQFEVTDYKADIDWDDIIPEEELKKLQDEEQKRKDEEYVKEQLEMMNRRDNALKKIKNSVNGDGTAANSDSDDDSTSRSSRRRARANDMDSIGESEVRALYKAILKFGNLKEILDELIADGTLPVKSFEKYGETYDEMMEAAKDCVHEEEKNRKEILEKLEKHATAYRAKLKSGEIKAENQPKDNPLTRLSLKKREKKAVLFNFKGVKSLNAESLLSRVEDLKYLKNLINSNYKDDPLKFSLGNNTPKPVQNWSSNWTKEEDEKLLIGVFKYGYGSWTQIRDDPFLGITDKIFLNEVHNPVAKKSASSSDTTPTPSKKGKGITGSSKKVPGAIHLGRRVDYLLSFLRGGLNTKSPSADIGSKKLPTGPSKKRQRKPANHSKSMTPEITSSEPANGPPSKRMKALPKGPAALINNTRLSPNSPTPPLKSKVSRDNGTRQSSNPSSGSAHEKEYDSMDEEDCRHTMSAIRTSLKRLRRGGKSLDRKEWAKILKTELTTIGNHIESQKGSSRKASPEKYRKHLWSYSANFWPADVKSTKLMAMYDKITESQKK
Chain of Protein translocase subunit SecA (Escherichia coli (strain K12)) (P10408 whole entry): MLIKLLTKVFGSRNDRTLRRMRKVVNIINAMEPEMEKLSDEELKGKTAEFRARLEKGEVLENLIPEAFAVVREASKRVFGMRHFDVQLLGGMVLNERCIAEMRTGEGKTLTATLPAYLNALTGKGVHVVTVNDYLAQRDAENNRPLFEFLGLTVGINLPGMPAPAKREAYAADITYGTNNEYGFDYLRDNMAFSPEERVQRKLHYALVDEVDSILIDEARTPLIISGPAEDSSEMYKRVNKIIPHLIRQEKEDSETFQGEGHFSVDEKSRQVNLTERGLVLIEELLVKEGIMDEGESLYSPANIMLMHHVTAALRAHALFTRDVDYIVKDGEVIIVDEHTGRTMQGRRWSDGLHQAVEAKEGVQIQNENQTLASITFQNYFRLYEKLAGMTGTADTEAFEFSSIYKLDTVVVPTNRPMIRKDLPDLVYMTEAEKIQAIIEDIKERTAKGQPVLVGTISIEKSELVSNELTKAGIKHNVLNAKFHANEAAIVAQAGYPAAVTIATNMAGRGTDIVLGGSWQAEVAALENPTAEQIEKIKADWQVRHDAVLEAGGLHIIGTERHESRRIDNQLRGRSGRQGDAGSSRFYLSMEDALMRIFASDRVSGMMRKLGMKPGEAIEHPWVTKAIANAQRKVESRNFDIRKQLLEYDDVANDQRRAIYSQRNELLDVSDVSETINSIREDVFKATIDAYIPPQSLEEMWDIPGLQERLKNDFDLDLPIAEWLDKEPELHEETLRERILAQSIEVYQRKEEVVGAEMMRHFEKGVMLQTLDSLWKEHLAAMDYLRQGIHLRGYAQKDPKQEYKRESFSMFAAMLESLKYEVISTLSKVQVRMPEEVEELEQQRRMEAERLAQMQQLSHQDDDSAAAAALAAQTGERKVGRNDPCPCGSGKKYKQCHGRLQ

`CC(C)c1noc(CN(Cc2ccccc2F)C2CC2)n1`: the Percent Effect in [1] was -1.22%; in assay [2], 15.6%; in [3] it was -0.613%; in assay [4], 8.23%; in the assay on Trypanosoma cruzi, 3.64%; in assay [5] it was -75.9%. The Percent Effect was 22.5% in assay [6]; 10.9% in the assay listed under Homo sapiens; 7.53% in assay [7]; 18.5% in [8]; -1.83% in assay [9].
On to `Cc1ncsc1CN1C[C@H](C(=O)N2CCCO2)[C@@H]2CCO[C@@H]2C1`, for which the Percent Effect is -2.57% in assay [1]; -8.22% in [2]; -4.3% in assay [3]; 10.2% in [4]; 7.74% in the assay with Trypanosoma cruzi; -7.58% in assay [5]. For the same compound, the Percent Effect was 16.5% in assay [6]; -2.42% in the assay filed under Homo sapiens; 5.21% in assay [7]; 3.7% in assay [8]; -1.86% in [9].
Regarding `Cc1ccc(Nc2nccc(C3CN(CC(N)=O)C3)n2)nc1`, the Percent Effect in assay [1] is -6.39%; in assay [2], 20.3%; in [3], 2.38%; in assay [4], 3.4%; in the assay on Trypanosoma cruzi, 7.12%; in assay [5] it was -5.8%. For the same compound, the Percent Effect in [6] was 17.2%; in the assay listed under Homo sapiens it was 10.7%; in assay [7], 8.6%; in assay [8], 24.7%; in [9], -14.1%.
On to `CCn1c(N)nc2cc(C(=O)NCc3ccccc3Cl)cnc21`, for which the Percent Effect in [1] was -5.22%; in [2], 8.22%; in [3], 1.39%; in assay [4], -1.08%; with Trypanosoma cruzi, -0.196%; in assay [5], 5.91%. Further, the Percent Effect in assay [6] is 14.9%; in the assay filed under Homo sapiens it was 5.03%; in [7], 7.53%; in [8], 17.5%; in assay [9], -4.29%.
On to `Cc1ccc(N2CC[C@H](OCC3CC3)[C@@H]2Cc2cnn(C)c2)nn1`, for which the Percent Effect is -4.88% in assay [1]; 5.41% in assay [2]; -7.52% in [3]; -0.711% in assay [4]; -0.195% with Trypanosoma cruzi; 0.833% in assay [5]. For the same compound, the Percent Effect in assay [6] was 15.1%; in the assay filed under Homo sapiens, 8.56%; in assay [7] it was 7.92%; in assay [8] it was 8.54%; in assay [9], 0.632%.
Regarding `O=C(Cc1ccsc1)NCC1OCCc2cn(CC3CC3)nc21` (stereo not given), the Percent Effect in [1] is -2.34%; in [2], 7.79%; in assay [3] it was 4.36%; in [4], -0.104%; in the assay on Trypanosoma cruzi, -3.06%; in [5] it was 4.52%. For the same compound, the Percent Effect was 9.92% in [6]; 10.1% in the assay listed under Homo sapiens; 8.47% in [7]; 8.97% in assay [8]; -0.722% in assay [9].
Regarding `CCN(CC1CN(CCc2ccccn2)CCO1)c1cccnn1` (stereo not given), the Percent Effect is -2.15% in [1]; 0% in assay [2]; -5.23% in assay [3]; -0.0186% in assay [4]; 4.77% with Trypanosoma cruzi; 3.12% in assay [5]. The Percent Effect in assay [6] is 14.7%; in the assay filed under Homo sapiens, -14.7%; in [7] it was 0.546%; in [8] it was 1.24%; in assay [9] it was 2.6%.
`CC(C)(C)n1ncc2c1CCCC2NCc1cccc2c1OCO2` (stereo not given): the Percent Effect is -2.65% in assay [1]; -1.27% in [2]; 2.85% in assay [3]; 2.62% in assay [4]; -4.41% in the assay with Trypanosoma cruzi; 6.24% in assay [5]. Also, the Percent Effect in assay [6] was 10.1%; in the assay listed under Homo sapiens it was 12.2%; in assay [7], 1.04%; in assay [8] it was -5.06%; in assay [9], -10.4%.
`CCc1nc(C2CCCN(C(=O)c3ccc4[nH]nnc4c3)C2)no1` (stereo not given): the Percent Effect in assay [1] is -3.01%; in assay [2], 0%; in assay [3], 1.62%; in [4] it was 0.134%; with Trypanosoma cruzi, -4.8%; in [5], 4%. Further, the Percent Effect is 17.2% in assay [6]; 11.3% in the assay listed under Homo sapiens; 0% in [7]; 0% in assay [8]; -11.2% in [9].
As to `Cc1ccccc1[C@@H]1CN(C(=O)c2ccc3[nH]nnc3c2)C[C@H]1C(=O)O`, the Percent Effect in assay [1] is -4.25%; in assay [2] it was -11%; in assay [3], 4.06%; in assay [4], 1.72%; in the assay with Trypanosoma cruzi, -5.75%; in assay [5] it was 0.399%. Further, the Percent Effect in assay [6] is 8.65%; in the assay filed under Homo sapiens, 2.78%; in assay [7], 3.12%; in assay [8] it was 3.7%; in assay [9], 2.93%.
